Consider 12 compounds from PubChem BioAssay (NCI).

Assay in all cases: NCI-60 one-dose screen, 48 h (100 = growth as untreated, 0 = no growth, -100 = all killed)
Common to all, as to conditions: 10 µM unless noted

In assay [1] the test system is SK-MEL-2 melanoma.
The test system of assay [2] is EKVX NSCLC.
Assay [3] concerns SN12C renal.
Assay [4] deals with UO-31 renal.
Assay [5] has as its system TK-10 renal.
Assay [6] has as its system ACHN renal.
For assay [7], the system named is CAKI-1 renal.
The subject of assay [8] is A498 renal.
Assay [9] concerns CCRF-CEM leukemia.
Assay [10] relates to MOLT-4 leukemia.

Each structure is given as a SMILES string. Compounds without any hit were thinned out: in the full panel of roughly 83,000, 20% have a hit.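 Testing used 96-well plates and a 48-hour single-concentration exposure. Example: -40 means 40% of the starting cells died.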 Unmarked numbers belong to inactive results. The source made the active and inactive calls. How the source made its calls: active means growth percent below 10; inactive means the rest.

For `COc1ccccc1N1CCN(C2=C(Cl)C(=O)c3ncccc3C2=O)CC1`, the growth in assay [1] is 95.5%; in [2] it was 98.2%; in assay [3] it was 88.3%; in assay [4] it was 44.5%; in assay [5] it was 148%; in assay [6], 45.7%. Also, the growth was 63.6% in [7], 115% in assay [8], 11.5% in [9] and 38.3% in assay [10].

As for `O=C1Nc2ccccc2/C1=C/c1ccc(OCC(=O)c2ccccc2)cc1`, the growth was 113% in assay [1]; 100% in [2]; 93.9% in assay [3]; 69.5% in assay [4]; 125% in [5]; 96.6% in assay [6]. The growth was 86.9% in [7], 104% in assay [8], 98.1% in assay [9] and 97.8% in assay [10].

With `C#Cc1nc(/C=C\CCCCCCC(=O)NO)cs1`, the growth is 92.1% in [1]; 82.9% in [2]; 80.9% in [3]; -76.2% (active) in assay [4]; 42% in assay [5]; 11.3% in assay [6]. In addition, the growth is -20.2% (active) in [7], 34.2% in assay [8], -40.5% (active) in assay [9] and -24.6% (active) in [10].

Regarding `N#Cc1c(-c2cccs2)cc(-c2cnccn2)nc1SCC(=O)N/N=C/c1ccccc1`, the growth was 103% in [1]; 56.2% in assay [2]; 45.5% in assay [3]; 75.8% in assay [4]; -14.7% (active) in assay [5]; 56.9% in assay [6]. The growth is 48.2% in assay [7], 87.8% in assay [8], 62.6% in assay [9] and 71.8% in [10].

For the compound `CSc1ccc(/C(=N/N=C(N)N)c2ccc(Cl)cc2)cc1`, the growth is -7.8% (active) in [1]; 35.1% in assay [2]; 7.12% (active) in [3]; 10.1% in assay [4]; 51.3% in assay [5]; 15% in assay [6]. Moreover, the growth in [7] is 3.83% (active); in [8], -21.6% (active); in [9], 16.1%; in assay [10], 13.4%.

With `COc1ccc2[nH]cc(-c3nn4cc(-c5ccncc5)nc4s3)c2c1`, the growth in assay [1] is 101%; in assay [2], 55.4%; in assay [3] it was 83.5%; in [4] it was 23.3%; in assay [5], 109%; in assay [6], 57.5%. Moreover, the growth in [7] was 56.9%; in [8], 68.9%; in assay [9], 37.9%; in [10] it was 50.4%.

On to `CCN(CC)CCOc1ccc(C(=C(c2ccccc2)C2CCCC2)c2ccc(OCCN(CC)CC)cc2)cc1`, for which the growth in assay [1] is 6.57% (active); in assay [2], 48.4%; in assay [3], 6.33% (active); in assay [4], 86.5%; in assay [5], 74.3%; in assay [6], 95.3%. Moreover, the growth in [7] was 94.2%; in assay [8], 96.5%; in assay [9], 8.31% (active); in assay [10], 0.859% (active).

With `CCCCCc1ccc(S(=O)(=O)Nc2cc(-c3csc(N)n3)ccc2OC)cc1`, the growth in assay [1] is 112%; in [2], 86.4%; in assay [3], 89.2%; in [4], 53.5%; in [5], 113%; in assay [6] it was 98%. The growth in assay [7] was 88.4%; in assay [8] it was 96.6%; in assay [9], 57.4%; in [10] it was 78.6%.

In the case of `CCOC(=O)c1cccnc1Nc1ccc(NC(=O)Nc2ccc(Cl)c(C(F)(F)F)c2)cc1`, the growth is 37.2% in assay [1]; 40.6% in assay [2]; 51.3% in [3]; 34.1% in assay [4]; 40.3% in assay [5]; 35.3% in assay [6]. Besides, the growth in assay [7] was 22.6%; in [8] it was 41.3%; in [9], 29.5%; in assay [10] it was 24.9%.

For `CC1(C)CC[C@]23CC[C@]4(C)[C@H](CC[C@@H]5[C@@]6(C)CC[C@H](NCO)C(C)(C)[C@@H]6CC[C@]54C)[C@H]2[C@H]1OC3`, the growth in [1] is 97.2%; in assay [2], 93.9%; in assay [3], 43.3%; in [4] it was 73.9%; in assay [5], 122%; in [6], 26.4%. Besides, the growth in [7] is 29.3%; in [8], 106%; in [9], 36.5%; in [10], 15%.

Turning to `CC(O)c1cccc(/C(N)=N/C(N)=N/c2nc3ccccc3s2)c1` (stereo not given), the growth was 107% in [1]; 91.9% in assay [2]; 86.9% in assay [3]; 89.2% in [4]; 133% in assay [5]; 86.6% in assay [6]. For the same compound, the growth in [7] was 101%; in assay [8] it was 90.7%; in assay [9] it was 84%; in assay [10], 83.9%.

On to `CC(C)(C)c1cc(NC(=O)Nc2ccc(-c3cn4c5c(sc4n3)CCc3c[nH]cc3-5)cc2)no1`, for which the growth is -11.7% (active) in assay [1]; 32.9% in assay [2]; 44.2% in [3]; 7.92% (active) in assay [4]; 65.2% in assay [5]; 21.2% in [6]. In addition, the growth was 13.9% in assay [7], -17.9% (active) in [8], 15.1% in assay [9] and -10.8% (active) in assay [10].
